ChEMBL document CHEMBL3988442, “University of Dundee, Small-Polar-MMV Screening Library” (2021)
Screen size: about 69,000 compounds; about 10 (0.01%) showed an effect of 50% or more. Only a selection was taken, and strong results are over-represented in it overall.

Molecular target: ClpP1P2 (Mycobacterium tuberculosis (strain ATCC 25618 / H37Rv)) (UniProt P9WPC5+P9WPC3)
Assay: in vitro assay to detect presence of AMC directly proportional to the activity of ClpP1P2. GHDDI collaboration.
Type: functional
Parameters: scale not given: direction of the effect not stated beside the values
Conditions: 50 µM

Compound	Percent Effect
Cc1ccc2[nH]c(CO[C@H]3CN(c4ccc(C#N)cn4)C[C@H]3F)nc2c1	78.4%
CN(C)CCN1CCO[C@H]2CN(Cc3ccccn3)C[C@H]21	1.87%
Cc1nc(-c2ccc(CC(=O)N3CCNC(=O)C3)cc2)cs1	-0.00295%
Cc1nccc([C@@H]2C[C@@H]3CCN(Cc4c(C)noc4C)C[C@H]3O2)n1	9.38%
Cc1cccc(CN2C(=O)CO[C@@H]3CN(C4CCOCC4)C[C@H]32)c1	-8.98%
Cc1nnc(N2C[C@@H](Oc3ccccn3)[C@H]3OCCC[C@H]32)s1	9.54%
Cc1cnc(N2C[C@H]3CCN(CC4CC4)C[C@H]3C2)nc1	-8.8%
CCN1C[C@H]2CCN(C(=O)c3cc[nH]n3)CC[C@H]2S1(=O)=O	-1.84%
c1ccc(CO[C@H]2C[C@@H]3CN(Cc4cncnc4)C[C@@H]3C2)cc1	-9.01%
CCN(Cc1nc2c(cnn2C)c(=O)[nH]1)Cc1ccco1	7.15%
CC(C)CN1C(=O)CC[C@H]2CN(Cc3ncc[nH]3)CC[C@H]21	-3.16%
CN1CCN(C(=O)C[C@@H]2COC[C@H]3CN(c4ccncn4)C[C@@H]23)CC1	-11.8%
Cn1ccnc1C(=O)NC[C@H]1OC[C@@H]2CCN(S(C)(=O)=O)C[C@@H]21	12.7%
CC(=O)N1CCC(c2cncc(N3CCOCC3)n2)CC1	55.4%
Cc1cccc(CN2C(=O)CC[C@H]3[C@@H]2CCN3CC(=O)N(C)C)n1	2.64%
COC[C@]12COC[C@H]1CN(Cc1ccc3ccccc3n1)C2	8.31%
COCC(=O)N1CCC[C@]2(C(=O)N(C)C)CN(c3ccccn3)C[C@@H]2C1	-0.178%
CC(=O)N1CCC(c2cncc(N3CCCCCC3)n2)CC1	-8.81%
COCCC(=O)N1CCC2(COCc3c(C)nc(NCC4CC4)nc32)C1 (stereo unspecified)	11.8%
Cc1noc([C@@]23CCO[C@@H]2CCN(C(=O)CN(C)C)C3)n1	-12.4%
COCCN1CC[C@H]2CN(Cc3ccc(C)s3)C[C@@H]2C1=O	-2.27%
Fc1cnc(N2CCO[C@H]3[C@H](OCCN4CCCC4)CC[C@@H]32)nc1	-0.916%
O=C([C@H]1C[C@H]2OCC[C@H]2N(CC2CCOCC2)C1)N1CCCCO1	-11.4%

Compound	Percent Effect
O=C(N1CCOCC1)N1C[C@H]2CC[C@@H]1CN(C1Cc3ccccc3C1)C2	4.16%
CCN(Cc1nc2c(cnn2C)c(=O)[nH]1)Cc1cccs1	61.1%
COc1ccc(-c2ncccc2C(=O)N2C[C@H]3CC[C@@H]2C3)cn1	-2.59%
CCCS(=O)(=O)N1C[C@@H]2CN(Cc3ccoc3)CCO[C@@H]2C1	2.92%
CC(C)CN1C[C@H]2N(c3ncccn3)CCC[C@@]2(C(=O)NCC2CC2)C1	-20.2%
Cc1ncccc1NC(=O)[C@H]1C[C@@H]2CCN(Cc3ccsc3)C[C@H]2O1	-3.15%
COc1cc2c(cc1-c1nc3c(cnn3C(C)C)[nH]1)OCO2	56.2%
COc1cc(CN2CCCCCC2c2cccs2)cc(OC)c1O (stereo unspecified)	52.1%
C[C@H]1C[C@H]2CN(C(=O)c3cccc4c3OCCO4)CC[C@H]2O1	-0.751%
Cc1ccc(CN2CCO[C@@H]3C[C@@H](C(=O)NC(C)C)C[C@H]32)o1	-8.36%
O=C(NCCc1cccs1)[C@]12COC[C@H]1CN(Cc1ccccn1)C2	21.1%
Cc1cccc(CN2C[C@@H]3CN(C(=O)c4ccsc4)C[C@@H]3C2=O)c1	5.73%
CC(C)NC(=O)N1CCC2(CC1)CC[C@@]1(C(=O)N(C)C)CN(C)C[C@@H]21	-5.9%
COc1ccc(N2CCN(C(=O)[C@H]3[C@@H]4CNC[C@@H]43)CC2(C)C)cc1	-7.82%
Cc1cc2cc(C(=O)N3CCN(CCO)[C@@H]4CS(=O)(=O)C[C@@H]43)ccc2o1	-4.08%
c1cc(CN2CCO[C@@H]3CNC[C@@H]32)co1	-6.86%
Cc1cccc(COC[C@@]23CCC[C@@H]2CN(S(=O)(=O)N(C)C)C3)n1	-4.08%
O=C(c1ccoc1)N1CCO[C@@H]2CNC[C@@H]21	-6.03%
O=C1NC(c2ccccc2)=N[C@@]12CC[C@@H]1CN(Cc3ccco3)C[C@@H]12	-1.45%
COCCN1C[C@H]2CN(C(=O)NC(C)C)CCN2C1=O	-7.02%
O=C([C@H]1COC[C@H]2CN(Cc3ccco3)C[C@H]21)N1CCCO1	3.57%
O=C(Nc1cnccn1)[C@@H]1CCO[C@@H]2CCN(Cc3ccsc3)C[C@@H]21	-0.52%
O=C(Nc1ccccc1-c1ccccc1)N1C[C@@H]2CNC[C@]2(C(=O)O)C1	4.15%

Compound	Percent Effect
CN1C[C@H]2CN(C(=O)c3ccc4c(c3)OCO4)CCN2C1=O	-1.11%
COCC(=O)N1CC[C@H]2OCC[C@@]2(c2nc(C)no2)C1	-7.69%
CCN(Cc1ccccc1)Cc1nc2c(cnn2C)c(=O)[nH]1	-16.6%
Cc1noc([C@]23COC[C@H]2CN(Cc2cc(C)on2)C3)n1	14.7%
CCN1CC[C@@]2(C(=O)N(C)C)CCN(S(=O)(=O)c3ccccc3)CC[C@@H]12	-6.35%
CC1=N[C@@]2(CC[C@@H]3CN(CC4CC4)C[C@@H]32)C(=O)N1CC1CC1	-5.13%
O=C(c1ccnnc1)N1CCN2C[C@H](OCc3ccccn3)C[C@H]2C1	0.376%
CCS(=O)(=O)N1C[C@H]2CN(CC3CC3)C(=O)[C@H]2C1	7.7%
COCCN1C[C@H]2CC[C@@H]1CN(C(=O)c1ccc(Cl)cc1)C2	2.81%
Cc1nc(-c2ccc(CC(=O)N3CCN(C(=O)C4CC4)CC3)cc2)cs1	7.62%
CCNC(=O)N1C[C@@H]2OCC(=O)N(CC3CCCCC3)[C@@H]2C1	5.8%
Cn1cc(N2CC[C@@H]3CN(Cc4ccncc4)C[C@H]3C2=O)cn1	6.53%
Cn1cc(CN2CC[C@@H]3[C@@H](CCC(=O)N3CCc3ccccc3)C2)cn1	-11.2%
CNC(=O)[C@@H]1C[C@H]2CN(Cc3c(C)noc3C)C[C@H]2N1C(C)C	-4.22%
Fc1cnc(N2CCO[C@H]3CN(CC4CCOC4)C[C@H]32)nc1 (stereo partly specified)	-12.3%
CC1=N[C@@]2(CC[C@@H]3CN(Cc4cccc(Cl)c4)C[C@@H]32)C(=O)N1CC1CC1	3.49%
CN(C)S(=O)(=O)N1CCO[C@H]2[C@H](Oc3cccnc3)CC[C@@H]21	-10.1%
COc1cc2c(cc1-c1nc3c(cnn3C(C)C3CC3)[nH]1)OCO2 (stereo unspecified)	21.1%
COc1ccc(CC(=O)N2C[C@H]3CN(Cc4ccccn4)C[C@H]3C2)cc1	-3.43%
CC(C)(C)c1ccc(CN2C[C@H]3C[C@H](O)C[C@H]3C2)c(OCC(N)=O)c1	2.62%
CN(C)S(=O)(=O)N1C[C@@H]2CC[C@H](C1)N(Cc1ccc3c(c1)OCCO3)C2	-5.61%
CN(C)C(=O)[C@@H]1C[C@@H]2CCN(Cc3ccncc3)C[C@@H]2O1	7.41%
O=C(CCc1ccccc1)N1C[C@H]2CCN[C@H]2C1	0.746%

Compound	Percent Effect
NS(=O)(=O)N1CCc2ccc(NC(=O)Cc3ccc(F)cc3)cc21	70.3%
Cc1ccnn1CCC(=O)N1C[C@H]2CC[C@@H]1CN(CC(=O)N(C)C)C2	10.3%
NS(=O)(=O)N1CCc2ccc(NC(=O)Cc3ccccc3F)cc21	21.3%
Cn1ccnc1CN1CCO[C@H]2C(CNC(=O)c3ccco3)CC[C@@H]21 (stereo partly specified)	0.912%
Cc1ncsc1CN1CC[C@H]2OCC[C@@]2(C(=O)NCC2CC2)C1	8.1%
Cc1ccc([C@]2(O)CC[C@H]3CN(Cc4ccncc4)C[C@H]32)nc1	23.9%
COCC(=O)N1CCN(S(=O)(=O)c2cccs2)[C@H]2CS(=O)(=O)C[C@H]21	21.1%
Cc1nc(NCC2CC2)nc2c1COCC21CCN(C(=O)NC(C)C)C1 (stereo unspecified)	6.34%
O=C1CC[C@]2(CC[C@@H](NCc3cccnc3)CC2)N1Cc1ccccc1	9.66%
Cc1cccc2nc(C(=O)N3CCCC[C@]4(C)NC(=O)CCC[C@H]34)cn12	-8.66%
Cc1cnc(CNC(=O)[C@@H]2CC[C@@H]3[C@@H](CCN3Cc3ccco3)O2)cn1	-0.464%
Cc1noc([C@H]2COC[C@H]3CN(C(=O)Cc4cccs4)C[C@H]32)n1	-9.33%
Cc1cccc(CN2CCCC[C@H]3CN(c4ncccn4)C[C@H]32)c1	3.15%
COCCN1C[C@@H]2CN(Cc3cccc(F)c3)CCC[C@]2(C(=O)O)C1	-13.3%
c1cnc(NC[C@@H]2CCC[C@@H]3CN(Cc4cccnc4)C[C@@H]32)nc1	9.72%
CCS(=O)(=O)N1CCC[C@]2(C(=O)N(C)C)CN(c3ncccn3)C[C@@H]2C1	5.41%
CC(C)OC(=O)N1C[C@H]2CC[C@@H]1CN(C(=O)c1ccccc1)C2	-3.47%
Cn1cc(C(=O)NC[C@H]2OC[C@@H]3CCN(C4CCOCC4)C[C@@H]32)cn1	-8.58%
O=C(c1ccncc1)N1C[C@@H]2OCCN(CCN3CCCC3)[C@@H]2C1	-8.83%
CCCN1CCN(C(=O)c2cnc(C)nc2)[C@H]2CS(=O)(=O)C[C@H]21	5.85%
CCSCCNC(=O)c1ccc(S(=O)(=O)N2C[C@@H]3C[C@H]2CN3)cc1	9.91%
COCCN1CCN(C(=O)c2ccccc2C(C)=O)[C@H]2CS(=O)(=O)C[C@H]21	-4.44%
Cc1noc([C@@H]2C[C@H]3CN(Cc4ccc5c(c4)OCO5)C[C@H]3O2)n1	2.95%

Compound	Percent Effect
COc1ccc(CN2CCCC2)cc1Oc1ccc2c(c1)CC(CN)O2 (stereo unspecified)	-30%
CN(C)CCN1C[C@@H]2OCCN(Cc3cnn(C)c3)[C@@H]2C1	12%
Cc1ccc(CN2CC[C@@H]3[C@@H]2CCN3C(=O)Cc2cccs2)o1	16.6%
CN(C)S(=O)(=O)N1C[C@H]2CCC[C@@]2(COCC2CC2)C1	0.536%
O=C(C[C@H]1[C@H]2CN(Cc3ccc(F)cc3)C[C@@H]12)N1CCCC1	-10.3%
CN1C[C@H]2C[C@H](C(=O)Nc3cccnc3)[C@@H](C1)O2	-5.71%
COCCN1CC[C@@H]2CN(Cc3nccn3C)C[C@@H]2C1	3.59%
N#Cc1ccccc1C(=O)N1C[C@H]2CC[C@@H]1CN(c1ncccn1)C2	12.4%
Cc1cc(C)n(CCCC(=O)N2CC[C@H]3NCCC[C@]3(CO)C2)n1	-5.5%
O=C(NCC1CCOCC1)[C@H]1C[C@@H]2CCN(c3nncs3)C[C@@H]2O1	-12.4%
CC(C)N1C[C@@H]2CN(C(=O)NCc3ccccc3)CCC[C@]2(C(=O)O)C1	-0.327%
CCc1cnc(N2C[C@H]3C[C@H](C(=O)N4CCOCC4)[C@@H](C2)O3)nc1	7.75%
COc1cccc(CN2CCCCCC2c2cccs2)c1O (stereo unspecified)	-21.7%
O=C(N1CCCC1)N1C[C@H]2CC[C@@H]1CN(Cc1ccncc1)C2	-3.97%
CC(CN1CC[C@@H]2CCCC[C@@H]2C1)n1cnc2ccccc21 (stereo partly specified)	-9.76%
CC(C)NC(=O)[C@H]1C[C@@H]2[C@@H](C1)OCCN2Cc1nccs1	-14.4%
CNC(=O)[C@H]1C[C@@H]2CN(C(=O)c3ccsc3)C[C@@H]2N1S(C)(=O)=O	-13.7%
CNC(=O)[C@@]12CCO[C@@H]1CCN(Cc1ccc3c(c1)OCO3)C2	14.7%
CN(C)C(=O)CO[C@H]1CN(Cc2ccoc2)[C@@H]2COC[C@H]12	-6.93%
